Laboratory results reported in the supplement of paper PMC3334620.
The full ranking holds about 33,000 sequences; the median of “E-score (-0.5 to 0.5)” is about -0.041, and the highest 2% start at about 0.37. The list comes from a sample in which the highest values are over-represented; it also holds similar and randomly drawn sequences.

biological target: T1, Ecm22 (UniProt Q05958); test: PBM E-score (8-mer binding enrichment) (E-score (-0.5 to 0.5)); higher = stronger / more preferred TF binding; settings: protein concentration: 200 nM; construct: GST-full length
T1 sequence: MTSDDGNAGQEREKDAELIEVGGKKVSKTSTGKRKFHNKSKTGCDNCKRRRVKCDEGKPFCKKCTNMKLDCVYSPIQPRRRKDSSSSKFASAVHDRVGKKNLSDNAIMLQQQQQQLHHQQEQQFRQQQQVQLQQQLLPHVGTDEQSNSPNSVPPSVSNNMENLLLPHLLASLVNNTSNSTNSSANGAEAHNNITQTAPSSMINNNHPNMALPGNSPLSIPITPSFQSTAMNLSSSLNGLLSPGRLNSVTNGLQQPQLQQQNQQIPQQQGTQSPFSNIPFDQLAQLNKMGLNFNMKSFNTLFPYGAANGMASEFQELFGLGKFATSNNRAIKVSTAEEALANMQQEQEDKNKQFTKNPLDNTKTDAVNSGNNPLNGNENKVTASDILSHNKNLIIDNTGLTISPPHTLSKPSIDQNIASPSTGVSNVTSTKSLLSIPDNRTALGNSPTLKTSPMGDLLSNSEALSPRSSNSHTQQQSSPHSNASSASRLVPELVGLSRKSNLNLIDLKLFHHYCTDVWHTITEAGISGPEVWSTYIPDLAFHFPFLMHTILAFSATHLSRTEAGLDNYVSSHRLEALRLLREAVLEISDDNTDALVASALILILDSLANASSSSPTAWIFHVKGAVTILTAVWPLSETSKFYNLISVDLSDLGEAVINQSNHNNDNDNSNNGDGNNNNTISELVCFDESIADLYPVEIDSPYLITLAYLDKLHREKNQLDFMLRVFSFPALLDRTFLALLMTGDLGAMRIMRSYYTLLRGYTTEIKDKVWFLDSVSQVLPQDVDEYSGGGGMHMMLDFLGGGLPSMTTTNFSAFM
Procedure: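 Universal 'all 10-mer' protein binding microarrays (Agilent AMADID 015681) probed with GST-tagged S. cerevisiae TFs (full-length or DBD) made by in vitro transcription/translation (PURExpress), about 100-200 nM. Bound TF was detected with fluorescent anti-GST. Each ungapped 8-mer (which stands for itself and its reverse complement) is scored by the PBM enrichment score (E-score), a modified Wilcoxon-Mann-Whitney statistic from -0.5 to +0.5, computed with the Universal PBM Analysis Suite. Scale: above 0.35 generally sequence-specific binding.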

Compared with GGCATTAC, GAGTTGAA is higher in “PBM E-score” value: -0.132 for the first, 0.04 for the second.

First: AGAACGTC
Second: AGAACGAC
The “PBM E-score” value of the first is lower: -0.0743 for the first, 0.425 for the second.

Compared with CTAACGAA, GGAACGCC is lower in “PBM E-score” value: 0.219 for the first, 0.051 for the second.

Compared with GGAACGAC, ATAACGAA is lower in “PBM E-score” value: 0.491 for the first, 0.185 for the second.

Compared with GTAACGAC, TTAACGAA is higher in “PBM E-score” value: 0.289 for the first, 0.411 for the second.

First: ATAACGAC
Second: CGAACGTA
The “PBM E-score” value of the first is lower: 0.203 for the first, 0.214 for the second.

Going from CGAACGAA to CGAACAAA, the “PBM E-score” value falls from 0.393 to 0.2.

First: AATGTCCG
Second: GCGAAGTA
The “PBM E-score” value of the first is higher: 0.127 for the first, 0.112 for the second.

Compared with ACCACTGC, GGTGCCAA is higher in “PBM E-score” value: -0.25 for the first, -0.179 for the second.

Going from AATGGGGG to CAAGGGAG, the “PBM E-score” value rises from -0.268 to 0.062.

First: ACGCCCAC
Second: GGAAACAC
The “PBM E-score” value of the first is lower: -0.181 for the first, 0.0703 for the second.

First: TACGGACA
Second: GGAACGCA
The “PBM E-score” value of the first is higher: 0.258 for the first, 0.23 for the second.

Compared with AGAACGAT, AGAACAAA is lower in “PBM E-score” value: 0.342 for the first, 0.0892 for the second.

Compared with GGAACGTA, TGAACAAA is lower in “PBM E-score” value: 0.353 for the first, 0.165 for the second.

First: GGAACGAA
Second: AGAACGAA
The “PBM E-score” value of the first is higher: 0.489 for the first, 0.422 for the second.

Compared with TGAACGAA, TGAACGCA is lower in “PBM E-score” value: 0.434 for the first, 0.0733 for the second.

Compared with ACAGAAGT, CCTAAGTA is higher in “PBM E-score” value: -0.182 for the first, 0.0729 for the second.

First: ACCGACCG
Second: GACGACCC
The “PBM E-score” value of the first is higher: 0.278 for the first, -0.108 for the second.

Compared with TCCGACCA, AACGACCG is higher in “PBM E-score” value: 0.16 for the first, 0.407 for the second.

First: AACGACCC
Second: CACGACCC
The “PBM E-score” value of the first is higher: 0.386 for the first, -0.0107 for the second.

Going from CACGACCG to CACGACCA, the “PBM E-score” value falls from 0.0498 to 0.0103.

Compared with AACGACCA, GACGACCA is lower in “PBM E-score” value: 0.424 for the first, 0.097 for the second.

Compared with TGCGACCA, TACGACCA is higher in “PBM E-score” value: 0.215 for the first, 0.449 for the second.

Going from CGGCGTTA to AGCAATTA, the “PBM E-score” value falls from 0.0563 to -0.107.

First: CCCAGGTC
Second: AAGTTGGT
The “PBM E-score” value of the first is lower: -0.218 for the first, 0.0141 for the second.

Going from CTCAAGTA to CATAACAC, the “PBM E-score” value rises from -0.142 to 0.0539.

Compared with AGCCTCTC, CGATAAAC is higher in “PBM E-score” value: -0.117 for the first, 0.259 for the second.

Compared with GACTTTTA, CAGGCTGC is lower in “PBM E-score” value: -0.222 for the first, -0.272 for the second.

Going from ATGCCATA to GATAGACC, the “PBM E-score” value rises from 0.0201 to 0.0888.

Going from AACGACCT to ACCGACCT, the “PBM E-score” value falls from 0.385 to 0.0975.

First: AGCGACCT
Second: GGACTGGA
The “PBM E-score” value of the first is higher: 0.0578 for the first, -0.323 for the second.

First: AACTGGGC
Second: ACGTTAAA
The “PBM E-score” value of the first is lower: -0.0689 for the first, 0.213 for the second.

First: TCGTTAAA
Second: CCGTAACA
The “PBM E-score” value of the first is higher: 0.44 for the first, 0.2 for the second.

Going from ACGTATCA to ACGTAAGA, the “PBM E-score” value falls from 0.281 to 0.105.

Going from CCGTTAAA to GCGTAACA, the “PBM E-score” value falls from 0.278 to 0.00254.

First: CCGTAAGA
Second: TCGTAACA
The “PBM E-score” value of the first is lower: 0.164 for the first, 0.425 for the second.

Going from GCGTATCA to TCGTATCA, the “PBM E-score” value rises from 0.114 to 0.463.

First: TCGTAAGA
Second: AATGGGCA
The “PBM E-score” value of the first is higher: 0.407 for the first, -0.0348 for the second.

Compared with AGAAATAA, AGAAGCCA is higher in “PBM E-score” value: -0.0747 for the first, -0.0549 for the second.

First: ACGAGTGG
Second: ATTTTCCA
The “PBM E-score” value of the first is higher: 0.331 for the first, -0.0726 for the second.

Compared with ACGTAAAA, GCGTAAAA is lower in “PBM E-score” value: 0.243 for the first, 0.217 for the second.

Going from TCGTAAAA to GGCAGGGA, the “PBM E-score” value falls from 0.476 to -0.148.

Going from AATTCAGA to CTCGTTTC, the “PBM E-score” value rises from -0.0476 to 0.453.

First: CTCGTTGA
Second: CTCGTTGC
The “PBM E-score” value of the first is lower: 0.277 for the first, 0.445 for the second.

Going from CGCGTTTC to ATCGTTGC, the “PBM E-score” value rises from 0.0578 to 0.347.

Going from CACGTTTC to CTGCAAAA, the “PBM E-score” value falls from -0.0133 to -0.0893.

First: ACGGGTTA
Second: ACGCATCA
The “PBM E-score” value of the first is higher: 0.217 for the first, 0.0479 for the second.

Going from ATTCGGAC to CCGGGTAC, the “PBM E-score” value rises from 0.163 to 0.291.

Going from ATTTGAAC to CTCAGCTC, the “PBM E-score” value falls from 0.0528 to -0.0614.

Compared with ATCATCTC, GTAAACAA is higher in “PBM E-score” value: 0.0439 for the first, 0.279 for the second.

Going from GTATCGAA to ATATCGTC, the “PBM E-score” value falls from 0.161 to 0.0456.

First: CTATCGTA
Second: GTATCGGA
The “PBM E-score” value of the first is higher: 0.406 for the first, 0.199 for the second.

Compared with GTATCGTA, CTATCGTC is lower in “PBM E-score” value: 0.421 for the first, -0.0492 for the second.

First: CTATCGAA
Second: ATATCGTA
The “PBM E-score” value of the first is lower: 0.0456 for the first, 0.413 for the second.

Going from ATATCGTG to AGGCTTGC, the “PBM E-score” value falls from 0.147 to -0.219.

First: CCAAGACA
Second: AAGCTGGG
The “PBM E-score” value of the first is higher: -0.257 for the first, -0.271 for the second.

Compared with AAACTGAC, AAGTGGCC is lower in “PBM E-score” value: 0.00573 for the first, -0.248 for the second.

First: ACCCTACC
Second: ATATACTG
The “PBM E-score” value of the first is lower: -0.0742 for the first, 0.0789 for the second.

Going from ATATACGC to ATATACAA, the “PBM E-score” value falls from 0.299 to 0.0401.

Going from ATATACGG to CTATACGC, the “PBM E-score” value falls from 0.441 to 0.403.

Going from ATATACGA to ATATACCG, the “PBM E-score” value falls from 0.49 to 0.21.

Going from ATATACCA to CTATACTC, the “PBM E-score” value falls from 0.0649 to 0.0609.

First: CAGGCTTA
Second: CTTGTGGC
The “PBM E-score” value of the first is lower: -0.245 for the first, -0.239 for the second.

First: AAAGGTCG
Second: ACGATCAG
The “PBM E-score” value of the first is lower: 0.00556 for the first, 0.224 for the second.

Going from GATCAGGA to AGTTGTCA, the “PBM E-score” value rises from -0.069 to -0.0616.

First: CGGGTCGA
Second: CACGTTTA
The “PBM E-score” value of the first is lower: -0.00467 for the first, 0.256 for the second.

Going from GCCGTTTA to CCCGTTTA, the “PBM E-score” value rises from 0.421 to 0.433.

First: CCCGTTTC
Second: ACCGTTTA
The “PBM E-score” value of the first is lower: 0.216 for the first, 0.432 for the second.

Compared with GCCGTTGA, ACCGTTTC is higher in “PBM E-score” value: -0.138 for the first, 0.187 for the second.

First: ACCGTTTG
Second: GCCGTTAA
The “PBM E-score” value of the first is higher: 0.287 for the first, 0.24 for the second.

First: GCAGCGCA
Second: ACGCAGAT
The “PBM E-score” value of the first is lower: -0.0703 for the first, 0.194 for the second.

Compared with GACGAGAA, TTCGAGAA is higher in “PBM E-score” value: 0.138 for the first, 0.149 for the second.

Compared with AACGAGAA, GACGAGAC is lower in “PBM E-score” value: 0.424 for the first, 0.029 for the second.

Compared with ACCGAGAT, CACGAGAA is lower in “PBM E-score” value: 0.178 for the first, 0.143 for the second.

First: AACGAGAC
Second: CACGAGAC
The “PBM E-score” value of the first is higher: 0.451 for the first, 0.0819 for the second.

Going from ATCGAGAT to AACGAGAT, the “PBM E-score” value rises from 0.0251 to 0.438.

Going from TCCGAGAA to TACGAGAA, the “PBM E-score” value rises from 0.265 to 0.462.

Going from CTCCCTCA to CTTCTAAA, the “PBM E-score” value rises from -0.162 to -0.0244.

First: GCTGTCTA
Second: GGTACTAA
The “PBM E-score” value of the first is lower: -0.0813 for the first, 0.0853 for the second.

Compared with CACAGAAC, CTCGACCA is lower in “PBM E-score” value: 0.00026 for the first, -0.0786 for the second.

Going from CCCGAAGA to AATGCAGA, the “PBM E-score” value falls from 0.0524 to -0.0678.

Compared with AACGAGAG, CACGAGAG is lower in “PBM E-score” value: 0.433 for the first, 0.0712 for the second.

First: ATCGAGAG
Second: ATCAAGGG
The “PBM E-score” value of the first is higher: 0.0766 for the first, -0.149 for the second.

Going from ATCTACGA to AGCTACGG, the “PBM E-score” value falls from 0.304 to 0.112.

Going from AGCTACGC to CGCTACAA, the “PBM E-score” value falls from 0.141 to 0.0321.

Compared with GGCTACCA, CGCTACGC is higher in “PBM E-score” value: -0.2 for the first, 0.138 for the second.

Compared with CTCTACGA, CGCTACGA is higher in “PBM E-score” value: 0.37 for the first, 0.456 for the second.
